Reference: the OligoGym collection

target: ACOT6; test: pooled miR-30 sensor sort-seq; sequence = guide strand; conditions: shRNA

Row | Sequence | sensor-assay potency score (higher = more potent)
1 | TTACTTTTCCTAGATCATCGAC | -0.0892
2 | TAATGTAGAGGAGCTACTGTGT | 0.0472
3 | TTGATAAGTACAGTGGCTGTGA | 0.402
4 | TTAGGAATAATCATATCCTTGT | 0.922
5 | TATCCTTGTAATGTAGAGGAGC | -0.764

target: ACRV1; test: as above; conditions: shRNA

Row | Sequence | sensor-assay potency score (higher = more potent)
6 | TTTGCATCCTCGTTCCATGGGA | 0.226
7 | TCTTTAACATGCACTGCTGGGA | -0.397
8 | TTCAAAGATCTTCTTTAACATG | -1.23
9 | TGAAGTTTGATGATCTATGGAG | 0.139
10 | TAGGCTGACTTGATGTTCCTCT | 0.616
11 | TTGAACCATGAATTGGAGTTTT | -1.17
12 | ATTCATATAAGCACATGTGTAG | -0.436
13 | TTCGACAGCATATAATTTGCAT | -0.0881
14 | TTCTTTAACATGCACTGCTGGG | -0.734
15 | TTTTCCACCTTCAAAGATCTTC | -0.56
16 | TCTTCTTTAACATGCACTGCTG | -0.6
17 | TAATTTGCATCCTCGTTCCATG | -0.581
18 | TTAGGCTGACTTGATGTTCCTC | -0.162
19 | ATAATTTGCATCCTCGTTCCAT | -0.172
20 | TTGCATCCTCGTTCCATGGGAG | 0.0526
21 | TAATATTGTGCCTGAAGGCTGT | 0.0194
22 | TCAAAGATCTTCTTTAACATGC | -0.277
23 | TCGACAGCATATAATTTGCATC | -1.21
24 | ATCTTCTTTAACATGCACTGCT | -0.185
25 | TTTAACATGCACTGCTGGGAAT | -1.59
